17 compounds from PubChem BioAssay (EPA / NIEHS) can be followed below.

The source made the active and inactive calls. The calls were made as follows: active = hit-call score of the fitted dose curve at least 0.9, where 1 is the maximum; inactive = score below 0.9.

Test [1] is described as follows: APR_HepG2_StressKinase_1hr: Apredica 1-hour HepG2 Assay for Stress Kinase (AID 2282906). To be noted: HepG2 stress kinase (phospho-c-Jun) imaging, actives raise or lower the signal. Summed up:
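HepG2 cells dosed 0.39-200 uM (0.5% DMSO) for 1 h, then formaldehyde-fixed. Stress kinase read by phospho-c-Jun immunofluorescence using high-content imaging; bidirectional fit vs DMSO.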

A short description of test [2]: APR_HepG2_NuclearSize_24hr: Apredica 24-hour HepG2 Assay for Nuclear Size (AID 2282907). The note with it: high-content imaging, actives raise or lower the signal. Summed up:
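HepG2, 24 hr dosing, 10-pt 0.39–200 uM, duplicates, 0.5% DMSO final; 3.7% formaldehyde fix, 0.5% Triton X-100; Hoechst 33342 nuclear stain; ArrayScan HCS, Cell Cycle analysis → nuclear size; bidirectional fit vs DMSO.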

A short description of test [3]: APR_HepG2_CellLoss_24hr: Apredica 24-hour HepG2 Assay for Cell Loss (AID 2282908).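 As to AC50: fit in both directions so a hit may be cell loss or gain.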 The note with it: high-content imaging. In short, it runs like this: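 10-pt dose, 0.39–200 uM, n=2/plate; DMSO 0.5% v/v final as negative control. Fix 3.7% formaldehyde 30 min RT, permeabilize 0.5% Triton X-100, stain Hoechst 33342 2 ug/mL, image 20x. Nuclear count, bidirectional fit vs DMSO.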

The nature of test [4]: APR_HepG2_MicrotubuleCSK_24hr: Apredica 24-hour HepG2 Assay for Microtubule CSK Stabilty (AID 2282909). To be noted: HepG2 microtubule cytoskeleton imaging, actives raise or lower the signal. Summed up:
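Human liver HepG2, 24 h dosing, 0.39–200 uM ×10 conc, dup, 0.5% DMSO. 3.7% formaldehyde fix, 0.5% Triton perm, anti-alpha-tubulin (1:200)/Cy5 secondary + Hoechst. HCS imaging, 6 fields/well; gain/loss fit vs DMSO.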

Test [5] can be described thus: APR_HepG2_MitoticArrest_24hr: Apredica 24-hour HepG2 Assay for Mitotic Arrest (AID 2282910). To be noted: high-content imaging, actives raise or lower the signal. In short, it runs like this:
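Compounds are dosed onto HepG2 cells across ten concentrations up to 200 uM for 24 hr. Cells are then fixed in 3.7% formaldehyde, permeabilised, and labelled for phospho-histone H3 and nuclei; images are scored by cell cycle analysis and fitted bidirectionally relative to DMSO.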

Test [6] in a line: APR_HepG2_MitoMembPot_24hr: Apredica 24-hour HepG2 Assay for Mitochondrial Membrane Potential (AID 2282911). To be noted: imaging, actives raise or lower the signal. In short, it runs like this: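 Human hepatoma HepG2 cultures received ten compound concentrations up to 200 uM for 24 hr. Membrane-potential dye signal, captured by automated fluorescence microscopy, was scored for gain or loss against DMSO controls.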

Test [7] is described as follows: APR_HepG2_MitoMass_24hr: Apredica 24-hour HepG2 Assay for Mitochondrial Mass (AID 2282912). To be noted: high-content imaging, actives raise or lower the signal. In short, it runs like this:
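Mitochondrial mass is read as MitoTracker Red fluorescence intensity from automated imaging, with bidirectional curve fitting relative to DMSO. HepG2 cells received compound (0.39–200 uM, 0.5% DMSO final) for 24 hr and were dye-loaded (250 nM, 30 min) before formaldehyde fixation.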

A short description of test [8]: APR_HepG2_CellCycleArrest_72hr: Apredica 72-hour HepG2 Assay for Cell Cycle Arrest (AID 2282914). To be noted: high-content imaging, actives raise or lower the signal. In short, it runs like this: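 Cell cycle arrest in HepG2 was scored from nuclear DNA content after 72 hr compound treatment (0.39–200 uM). Activity, either gain or loss, was fitted against the DMSO baseline.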

Test [9] can be described thus: APR_HepG2_CellLoss_72hr: Apredica 72-hour HepG2 Assay for Cell Loss (AID 2282915). To be noted: high-content imaging. In short, it runs like this:
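Cell number comes from Hoechst 33342-labelled nuclei, imaged at 20x after 3.7% formaldehyde fixation. Dosing was 0.39–200 uM, ten concentrations in duplicate, 0.5% DMSO final, for 72 h. Bidirectional fit relative to DMSO baseline.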

Test [10] can be described thus: APR_HepG2_p53Act_24hr: Apredica 24-hour HepG2 Assay for p53 Activation (AID 2282913).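 Also: p53 protein immunofluorescence averaged per cell in HepG2 with Hoechst nuclei.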 To be noted: high-content imaging, actives raise or lower the signal. In short, it runs like this:
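Automated fluorescence imaging quantifies p53 immunostaining in HepG2 cells after a 24 hr exposure (0.39–200 uM, duplicate, 0.5% DMSO). Nuclei are located by Hoechst 33342 staining.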

`CCCSP(=O)(OCC)SCCC`: the call in [1], in test [2], in [3], in [4], in [5] and in test [6] was inactive. The outcome in [7], in test [8] and in test [9] was inactive.
In the case of `CCOP(=S)(OCC)Oc1ccc2c(C)c(Cl)c(=O)oc2c1`, the compound was called inactive in test [1], in test [2], in [3], in test [4], in test [6] and in test [7]. The compound was classed as inactive in [10] and in test [8]. Moreover, the AC50 in [5] was 114 µM (active); in test [9], 49.1 µM (active).
As for `CN(C)NC(=O)CCC(=O)O`, the result in test [2], in [3], in test [4], in test [5], in test [6] and in test [7] was inactive. Further, the call in [10], in [8] and in test [9] was inactive.
On to `CCCCSP(=O)(SCCCC)SCCCC`, for which the compound was called inactive in test [1], in test [2], in test [3], in test [4], in [5] and in test [6]. The result in test [7], in test [10] and in [8] was inactive. Also, in test [9], the AC50 was 87.3 µM (active).
For `CCOP(=O)(OCC)Oc1cc(C)nc(C(C)C)n1`, the call in [1], in test [2], in [3], in test [4], in test [5] and in test [6] was inactive. The result in [7], in test [10], in test [8] and in test [9] was inactive.
Take `CC(COc1ccc(Oc2ccccc2)cc1)Oc1ccccn1` (stereo not given): the call in [1], in test [2], in [3], in [4], in [5] and in [7] was inactive. In [10], the result was inactive. Besides, the figures for the AC50 in test [6], in [8] and in test [9] were 65.7 µM (active), 87 µM (active) and 49.2 µM (active), respectively.
With `COP(=O)(OC)OC(Br)C(Cl)(Cl)Br` (stereo not given), the compound was called inactive in [1], in test [2], in [6], in [7] and in [8]. For the same compound, the AC50 in test [3] was 45 µM (active); in test [4], 34.1 µM (active); in test [5] it was 34.2 µM (active); in [9] it was 29.7 µM (active).
With `CCOP(=S)(OCC)OC(Cl)C(Cl)(Cl)Cl` (stereo not given), the call in test [1], in test [2], in test [4], in test [5], in [7] and in test [10] was inactive. Moreover, the AC50 in [3] is 97.5 µM (active); in test [6], 151 µM (active); in test [8] it was 165 µM (active); in test [9], 144 µM (active).
As to `CC1(C(=O)Nc2ccc(O)c(Cl)c2Cl)CCCCC1`, the result in [1], in test [2], in [3], in test [5], in [6] and in [7] was inactive. For the same compound, the compound was called inactive in test [10] and in test [8]. Moreover, the AC50 was 94 µM (active) in test [4] and 71.2 µM (active) in test [9].
As to `CC(C1CC1)C(O)(Cn1cncn1)c1ccc(Cl)cc1` (stereo not given), the compound was classed as inactive in test [1], in test [2], in [3], in test [4], in test [5] and in test [6]. Also, the outcome in test [7], in [10], in test [8] and in test [9] was inactive.
Take `CCOP(=S)(OCC)SCCSCC`: the call in test [2], in [3], in [4], in test [5], in test [6] and in test [7] was inactive. Also, the result in [10], in [8] and in test [9] was inactive.
With `CCNc1nc(Cl)nc(NC(C)(C)C#N)n1`, the compound was classed as inactive in test [1], in [2], in test [3], in test [4], in [5] and in test [6]. The compound was called inactive in test [7], in test [10], in test [8] and in [9].
Take `CC(C)=CC1C(C(=O)OCN2C(=O)C3=C(CCCC3)C2=O)C1(C)C` (stereo not given): the compound was called inactive in test [1], in [2], in [5], in [6], in [7] and in [10]. Moreover, in test [8], the call was inactive. The AC50 in [3] is 109 µM (active); in test [4] it was 105 µM (active); in [9], 100 µM (active).
With `CC(C)[C@H](C(=O)O[C@H](C#N)c1cccc(Oc2ccccc2)c1)c1ccc(Cl)cc1`, the result in [1], in test [2], in test [3], in test [4], in test [5] and in test [6] was inactive. The call in [7], in [10], in test [8] and in test [9] was inactive.
For `CCC(=O)Nc1ccc(Cl)c(Cl)c1`, the compound was classed as inactive in test [2], in [3], in [4], in test [5], in [6] and in test [7]. The result in [10], in test [8] and in test [9] was inactive.
Take `CNC(=O)ON=C(C)SC`: the call in test [1], in test [2], in test [3], in test [4], in [5] and in test [6] was inactive. Further, the call in test [7], in test [10], in test [8] and in [9] was inactive.
For the compound `CSc1nnc(C(C)(C)C)c(=O)n1N`, the result in test [1], in test [2], in [3], in [4], in [5] and in test [6] was inactive. For the same compound, the outcome in test [7], in [10], in test [8] and in test [9] was inactive.

By AC50 is commonly meant the midpoint of the concentration-response curve, whichever way the signal moves.
